# VACV mCherry inh: qHTS for Stage-Specific Inhibitors of Vaccinia Orthopoxvirus: mCherry Reporter Primary qHTS; Vaccinia virus mCherry reporter infection, fluorescence; Potency, µM (doses to about 36.5 µM), for the others: top-dose activity change, negative = inhibition, actives largely listed as inhibitors; 310,000 tested, 0.63% active; calls by dose curve; tested in A549 cells; further: potency means the concentration at half of the fitted maximal effect; nearly all actives have a fitted effect of over 35% in size
# HCMV inh: qHTS Assay for inhibitors of the human cytomegalovirus (HCMV). HFF cells, HCMV-luciferase reporter, 72 h; stronger effect = lower value. activity change, negative = inhibition, % at 57.5 µM. 410,000 tested, 4.5% active. AID 1259415, 2018; in the data active means activity change below about -60%; inconclusive means no clear call, values can overlap the other calls; inactive means above about -39%
#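 Two-dose cell screen: HFF monolayers treated with compounds and infected with luciferase-expressing HCMV at 1 PFU/cell, 72 h at 37C, then lysed for luciferase measurement.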
# Marburg entry inh: qHTS for inhibitors of binding or entry into cells for Marburg Virus; 300,000 tested, 1.8% active; Marburg virus pseudotyped entry inhibition, cell reporter; AID 540276, 2011; Potency, µM (titrated, usually from 37.8 µM), for inactives: at the top dose activity change, negative = inhibition, usual class: inhibitors; calls by dose curve; tested in HEK293 cells; further: potency means the concentration at half of the fitted maximal effect
# FMDV inh: High Throughput Screening for Foot and Mouth Disease Virus Antivirals; FMDV antiviral cell-based qHTS; Potency, µM (titrated, usually from 57.9 µM), inactives show at the top dose activity change, negative = inhibition, usual class: inhibitors; 410,000 tested, 1.2% active; calls by dose curve; tested in HEK293T cells; further: read-out not given here; potency means the concentration at half of the fitted maximal effect; nearly all actives have a fitted effect of over 45% in size
# Vaccinia Venus: qHTS for Stage-Specific Inhibitors of Vaccinia Orthopoxvirus: Venus Reporter Primary qHTS. Potency, µM (top dose mostly 36.5 µM), for inactives: at the top dose activity change, negative = inhibition, hits mostly inhibitors. Vaccinia virus Venus reporter expression, fluorescence. 330,000 tested, 0.46% active. AID 720580, 2013; calls by dose curve; tested in A549 cells; further: potency means the concentration at half of the fitted maximal effect; nearly all actives have a fitted effect of over 30% in size
# Lassa entry inh: qHTS for Inhibitors of binding or entry into cells for Lassa Virus. Potency, µM (top dose mostly 37.9 µM), for the others: at the highest dose activity change, negative = inhibition, usual class: inhibitors. Lassa virus pseudotype entry inhibition, cell reporter. 300,000 tested, 1.2% active; calls by dose curve; tested in HEK293 cells; further: potency means the concentration at half of the fitted maximal effect; nearly all actives have a fitted effect of over 50% in size
# * marks the source's active call; other numbers are inactive results; i = inactive; ? = inconclusive; · = no result given; [ ] = remark or other dose. This is a sample that favours compounds with a hit; in the whole collection about 6.5% have one here. On the % scale 0 is the no-effect control and ±100 the full control effect.
SMILES,VACV mCherry inh,HCMV inh,Marburg entry inh,FMDV inh,Vaccinia Venus,Lassa entry inh
O=C(Cn1ncc2c3ccccc3n(Cc3ccccc3)c2c1=O)NCCCN1CCCC1=O,i,-67*,18%[46.1 µM],-18%,-7%,-5%[46.1 µM]
CC1(C)CC(=O)C=C(c2ccccc2F)C1=O,·,-10,·,·,·,·
COC(=O)C1=C(C)N=C2SC(C)C(=O)N2C1c1ccc(C(=O)OC)cc1 (stereo unspecified),2%,-88*,?,10%,3%,-1%
Oc1ccc(N=Cc2ccc(-c3cccs3)s2)cc1,·,-21,?,3%,·,?
CCOc1ccc(CSCCNC(=S)Nc2ccc(OC)cc2)cc1,·,-81*,·,13%,·,·
CCCCN(C)c1ncnc2c1cnn2-c1cccc(Cl)c1,-9%,87,·,7%,-7%,?
Cc1nc2c(C)c(C)c(C)c(C)c2nc1C,i,?,0%[14.2 µM],7%,-1%,2%
Cc1ccc(CNC(=O)CN2C(=O)COc3ccc(S(=O)(=O)N4CCC(C)CC4)cc32)cc1,-11%[7.34 µM],-26,?,-7%,-6%[7.34 µM],-8%[46.1 µM]
Cc1oc2c(c1C(=O)Nc1ccccc1Br)C1=NCCN1C=N2,-19%,13,·,44%,-16%,10%[46.1 µM]
O=C(CCNS(=O)(=O)c1ccc2c(c1)CCN2C(=O)C1CC1)N1CCN(c2ccccc2F)CC1,-21%,-14,·,0%,-6%,-10%[46.1 µM]
Cc1cccc(-n2c(C)nc3c(cnn3-c3ccc(F)cc3)c2=O)c1,?,?,?,-25%,?,-6%
NS(=O)(=O)c1ccc(CCNCc2ccccc2OCc2ccc(F)cc2)cc1,-2%,-67*,?,?,-16%,?
CCN1CCN(C(=O)c2ccccc2N(Cc2ccccc2)S(=O)(=O)c2ccc(C)cc2)CC1,·,7,5.8µM*,0%,·,?
COc1ccc(NC(=O)C(C(C)C)N2Cc3ccccc3C2=O)cc1 (stereo unspecified),-13%,18,·,1%,-17%,2%[46.1 µM]
Nc1cccc2c1C(=O)N(C(=O)/C=C/c1ccc(F)cc1)C2=O,?,-5,3.2µM*,40µM*,?,11µM*
O=C(N=Nc1c(O)[nH]c2ccccc12)c1cccc(S(=O)(=O)Nc2ccccc2Cl)c1,·,-72*,·,26%,·,·
Cc1cnc2ccc3ccccc3c2c1C,-12%,·,·,·,-18%,·
CCOC(=O)N1CCN(Cc2nc3cc(NC(=O)CC(C)C)ccc3n2C(C)C)CC1,?,-95*,?,-17%,-28%,-25%[46.1 µM]
Cc1cc(C(=O)Cn2nc(C(=O)O)c3ccccc3c2=O)c(C)n1CCc1ccc(F)cc1,-20%,-32,5.6µM*,-24%,-20%,?
O=[N+]([O-])c1cc(-c2csc(NCCc3nc4cc(C(F)(F)F)ccc4n3CCCO)n2)ccc1Cl,i,16,·,?,-11%,·
Cc1ccccc1NS(=O)(=O)c1cc(C(=O)Nc2cccc([N+](=O)[O-])c2)ccc1C,?,-95*,?,-71%,11µM*,11µM*
CCc1ccc(NS(=O)(=O)c2ccc(C(=O)N(C)C)s2)cc1,-13%,-23,·,-17%,-7%,-27%[46.1 µM]
CSc1ncc(Cl)c(C(=O)Nc2nnc(SC/C=C/c3ccccc3)s2)n1,-15%,-8,1%,10%,-13%,26%
CCOC(=O)c1cnc2ccc(OCC)cc2c1NCc1ccccc1OC,-15%,-70*,?,18µM*,-4%,8.9µM*
CCOC(=O)C1CCN(C(=O)c2c(C)nn(-c3ccc(F)cc3)c2-n2cccc2)CC1,0%,-1,·,-9%,5%,18%[46.1 µM]
SMILES,VACV mCherry inh,HCMV inh,Marburg entry inh,FMDV inh,Vaccinia Venus,Lassa entry inh
CC(C)Oc1cccc(C(=O)Nc2ccc(Br)cc2F)c1,-29%,20,?,0%,?,2µM*
O=C(Nc1nnc(-c2ccc3c(c2)CCCC3)o1)c1ccccc1,10µM*,-4,·,14%,?,·
Cc1ccc(C)c(NC(=O)Cc2nc(CNCC(C)C)cs2)c1,-18%,-13,7.9µM*,0%,-9%,0%
Cc1ccc(CS(=O)(=O)Cc2ccc(C(=O)NCCCN3CC(C)CC(C)C3)o2)cc1 (stereo unspecified),·,-30,·,8%,·,·
O=C(C=Cc1ccccc1)c1c[nH]c2ccccc2c1=O,?,-77*,?,-18%,-29%,?
CN(CC(=O)Nc1ccc(OC(F)(F)F)cc1)C(=O)c1ccc(N2CCCC2=O)cc1,·,-70*,·,?,·,·
COc1cccc(C(=O)N2c3cc(C)ccc3C(C)(c3ccccc3)CC2(C)C)c1 (stereo unspecified),-10%,-16,·,?,-1%,?
CCC(C)NC(=O)c1ccc2nc(CCc3ccccc3)oc2c1 (stereo unspecified),-11%,22,·,12%,-11%,?
Cc1c(C)n(C)c2ccc(C(=O)NCCc3ccc(Cl)cc3)cc12,-12%,0,·,-2%,-2%,16%[46.1 µM]
Cc1oc2c(c1C(=O)NCc1cccnc1)C(=O)c1ccccc1C2=O,?,·,·,3.2µM*,0.56µM*,·
COC(=O)c1ccc2c(c1)C(C)(C)C(/C=C/c1ccccc1O)=[N+]2C,·,-104*,?,7.9µM*,·,?
O=C(CCn1c(=O)c2ccccc2n(Cc2cccc(F)c2)c1=O)NCc1ccc2c(c1)OCO2,-4%,11,-3%[46.1 µM],9%,-6%,17%[46.1 µM]
O=[N+]([O-])c1ccc(Nc2nc(NCCN3CCOCC3)nc(Nc3ccc(Cl)cc3)n2)cc1,-25%,·,·,·,-29%,·
O=C(NCCc1c[nH]c2ccccc12)/C(=C\c1cccnc1)NC(=O)c1ccccc1Br,·,6,·,3.5µM*,·,·
OCCNc1c2ccccc2nc2ccccc12,?,-101*,?,-15%,?,-22%
CC1CCCN(c2ccc(F)cc2N)C1 (stereo unspecified),-17%,-78*,?,-6%,30%,?
COc1cc(/C=N/NC(=O)c2cccc(NC(=O)c3ccccc3)c2)ccc1O,?,-82*,6%[46.1 µM],4%,-8%,20%
COc1ccc(OCCCCn2c(-c3ccc(Cl)cc3)nc3ccccc3c2=O)cc1,-12%,0,4%[46.1 µM],-12%,-11%,0%[46.1 µM]
